Results on 33 compounds are retold here after PubChem BioAssay (NCATS).

Records with an inconclusive call do not appear. Where a call stands in place of a potency, no number is given. Active and inactive are the calls of the source. The call rests on the fitted dose curve; in most records, active means well fitted inhibition curve with a large enough effect; inconclusive means small, poorly fitted or top-dose-only effect; inactive means no such curve, though single readings can be large or run the other way. Where a SMILES comes first, the peptide text is derived from it. [ ]: non-standard residue; d: D form. Hyp = O=C(O)[CH]1C[CH](O)CN1; Phe(ol) = N[CH](CO)Cc1ccccc1; Iva = CC[C](C)(N)C(=O)O; Aib = CC(C)(N)C(=O)O

The subject of the experiment is Zika virus NS2B-NS3 protease (linked construct). In words: Primary screen NINDS Rhodamine qHTS for Zika virus inhibitors (AID 1347160). Further: nearly all actives have a fitted effect of over 55% in size. The conditions noted are these: purified NS2B-NS3 protease, Rhodamine110 substrate fluorescence; series mostly up to 57.1 µM. The gist of the method:
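Rhodamine110-peptide cleavage (1.5 µM substrate) by 25 nM linked NS2B-NS3 enzyme at pH 8.0 (Tris, Tween 20), after 15 min RT preincubation with compounds; 15-min fluorescence change normalized to controls and Hill-fitted.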
For orientation: qHTS replaces the single test concentration by a dilution series.
With `CCN(CCNC(=O)Nc1ccccc1Br)c1cccc(C)c1`, the Potency entry was “inactive”. Still for that read-out and setting: then `C=C1CC2OC(=O)C(=C)C2C(O)/C=C(\C)CCC1O` (stereo not drawn), with “inactive”. Still for that read-out and setting: then `CCN1CCN(Cc2ccc(NC(=O)c3ccc(C)c(Oc4ncnc5[nH]c(C)cc45)c3)cc2C(F)(F)F)CC1`, with “inactive”; and `C=C1C(=O)O[C@@H]2C3C(=C(C)[C@@H](O)[C@@H](OC(=O)/C(=C/C)COC(C)=O)[C@@H]12)C(=O)[C@H]1O[C@@]31C` (stereo partly drawn), with “inactive”; and `COc1cc(NC(=O)c2cccc(-n3cc(NC(=O)Nc4cccc(C)c4)cn3)c2)cc(OC)c1OC`, with “inactive”.

For `CN1CCN(C2CCN(C(=O)Nc3cc(Oc4ccc(NC(=O)C5(C(=O)Nc6ccc(F)cc6)CC5)c(F)c4)ccn3)CC2)CC1`, the Potency result was “inactive”. Take `Cc1ccc(S(=O)(=O)NCc2ccc(C(=O)NCCN(Cc3ccccc3)C(C)C)cc2)cc1`: the Potency entry was “inactive”. Turning to `O=C(NC1CCC1)c1ccc(C#Cc2cccc(F)c2)nc1`, the Potency result is “inactive”. The same measure, in the same setting: as for `COc1ccccc1-c1ccc(-c2cn(C(=O)N3CCCCC3Cc3ccccc3)nn2)cc1` (stereo not drawn), the entry is “inactive”; as for `CC(C)(O)C1Cc2c(ccc(C(=O)CCc3ccccc3)c2O)O1` (stereo not drawn), “inactive”. Same read-out and setting: as for `c1cc(NCCc2c[nH]c3ccccc23)cc(Nc2ccncc2)c1`, the entry is “inactive”; as for `Cn1ncc2cc(-c3cnc(N)c(Cl)c3N3CCC4(CCNC4=O)CC3)ccc21`, “inactive”. For the compound `C[C@@]12C(=O)N(c3ccc(C(=O)Nc4cccc5cccnc45)cc3)C(=O)[C@@H]1[C@@H]1C=C[C@H]2C1`, the Potency entry was “inactive”. Same read-out and setting: then `Fc1ccc(N2CCCCC2)c(NC(=S)c2ccncc2)c1`, with “inactive”; and `CC(C)CCNc1ncccc1C(=O)N1CCN(Cc2ccccc2)CC1`, with “inactive”; and `Nc1nccc(-c2c(-c3ccc(F)cc3)ncn2C2CCCCC2)n1`, with “inactive”.

Take `CC(C)NCCCn1c(Sc2cc3c(cc2I)OCO3)nc2c(N)ncnc21`: the Potency entry was “inactive”.

On to `CCOc1ccc(-n2c(C(C)N(Cc3cccnc3)C(=O)Cc3ccc(F)c(C(F)(F)F)c3)nc3ncccc3c2=O)cc1` (stereo not drawn), for which the Potency result is “inactive”. Still for that read-out and setting: then `CCN(c1cc(-c2ccc(CN3CCOCC3)cc2)cc(C(=O)NCc2c(C)cc(C)[nH]c2=O)c1C)C1CCOCC1`, with “inactive”; and `CN1CC[C@@H](c2c(O)cc(O)c3c(=O)cc(-c4ccc(C(F)(F)F)cc4Cl)oc23)[C@@H]1CO`, with “inactive”. As to `CO[C@@H]1[C@H](O)CCC2(CO2)[C@H]1[C@@]1(C)O[C@@H]1CC=C(C)C` (stereo partly drawn), the Potency entry was “inactive”.

Regarding `COc1ccccc1C(=O)Nc1cccc(NC(=O)c2cccc(C)c2)c1`, the Potency result was “inactive”. Same read-out and setting: as for `CCOc1ccc(-n2c([C@@H](C)N(Cc3cccnc3)C(=O)Cc3ccc(OC(F)(F)F)cc3)nc3ncccc3c2=O)cc1`, the entry is “inactive”.

Regarding `COCC(=O)NC/C=C/c1ccc2ncnc(Nc3ccc(Oc4ccc(C)nc4)c(C)c3)c2c1`, the Potency result is “inactive”. On the same count and under the same terms, as for `C=C1C(=O)OC2/C=C(\C)CC/C=C(\C)CC(OC(C)=O)C12` (stereo not drawn), the entry is “inactive”; as for `CC(C)/C=C1\NC(=O)C(C(C)C)n2c1nc1ccccc1c2=O` (stereo not drawn), “inactive”. Same read-out and setting: then `O=[N+]([O-])c1cn2c(n1)OC[C@@H](OCc1ccc(-c3ccc(OC(F)(F)F)cc3)nc1)C2`, with “inactive”.

As to `C=C1CO[C@@]2(O[C@H]3CC4C5CC=C6C[C@@H](O)C[C@@H](O[C@@H]7OC[C@H](O)[C@H](O[C@@H]8OC[C@@H](O)[C@H](O)[C@H]8O)[C@H]7O[C@@H]7O[C@@H](C)[C@H](OC(C)=O)[C@@H](OC(C)=O)[C@H]7OC(C)=O)[C@]6(C)C5CC[C@]4(C)[C@@H]3[C@@H]2C)[C@@H](O)[C@H]1OC1OC(C)C(O)C(O)C1O` (stereo partly drawn), the activity change, negative = inhibition is 5.43% [at 10.7 µM] (inactive). With `CCC/C=C\C=C/CCc1cc(O)c([C@@H]2O[C@H](CO)[C@@H](O)[C@H](O)[C@H]2O)c(O)c1C(=O)OC`, the Potency entry was “inactive”.

With `CCCOc1ccc(CCc2nc3cc(-c4c(C)noc4C)ccc3n2CCN2CCOCC2)cc1`, the Potency entry is “inactive”. Still for that read-out and setting: as for `Nc1cccc(CNC(=O)c2ccc(Oc3ccc(OCc4cccc(F)c4)cc3)nc2)c1`, the entry is “inactive”. Consider `CC(C)NC(=O)COc1cccc(-c2nc(Nc3ccc4[nH]ncc4c3)c3ccccc3n2)c1`, for which the Potency entry is “inactive”. On to `CCC(C)(NC(=O)C(CCC(N)=O)NC(=O)C1CC(O)CN1C(=O)C(C)(C)NC(=O)C(C)(C)NC(=O)C(CC(C)C)NC(=O)CNC(=O)C(NC(=O)C(C)(C)NC(=O)C(C)(C)NC(=O)C(C)(C)NC(=O)C(Cc1ccccc1)NC(C)=O)C(C)C)C(=O)N1CC(O)CC1C(=O)NC(C)(C)C(=O)NC(CO)Cc1ccccc1` (stereo not drawn) (Ac-F[Aib][Aib][Aib]VGL[Aib][Aib][Hyp]Q[Iva][Hyp][Aib][Phe(ol)]; configuration not given here), for which the outcome is “inactive [at 10.7 µM]”.
